Test results reported in PubChem BioAssay (Tox21).
Inconclusive results are not listed. Where a call stands in place of a potency, no number is given. Unmarked numbers belong to inactive results. Activity calls are given as the source filed them. Calls come from the whole dose curve; as a rule, active = well fitted activation curve with a large enough effect in the repeat runs; inconclusive = weak or mixed curves; inactive = flat fitted curve, though single readings scatter.

Assay: A CellTox Green Cytotoxicity Assay to monitor cytotoxicity in HepG2 cells - 32 hour (AID 1224883); note: nearly all actives have a fitted effect of over 50% in size
Conditions: CellTox Green fluorescence; series mostly up to 76.8 µM
Source text: National Center for Advancing Translational Sciences [NCATS]
NIH Chemical Genomics Center [NCGC]
U.S. Environmental Protection Agency [EPA]
National Institutes of Environmental Health Sciences [NIEHS]
National Toxicology Program [NTP]
Cell-based models are critical for drug discovery. Determining the natural cytotoxic effects resulting from test compounds is an essential research activity. A CellTox Green Cytotoxicity Assay to monitor cytotoxicity in real time of continues cell culture during 40 hours of the compound treatment was used to screen Tox21 10K library compounds in HepG2 cells. CellTox Green Cytotoxicity Assay is a nonlytic, homogeneous, biofluorescent method to measure cytotoxicity in cell culture after experimental manipulation. The assay system uses a proprietary asymmetric cyanine dye that is excluded from viable cells but preferentially stains the dead cell's DNA. […] Viable cells produce no appreciable increases in fluorescence. Therefore, the fluorescence signal produced by the binding interaction with dead cell DNA is proportional to cytotoxicity.
The mixture of HepG2 cell suspension and reagents were dispensed at 600cells/6 ul/well in 1536-well tissue culture treated black solid bottom plates using a Multidrop dispenser. After the assay plates were incubated at a 37 C/5% CO2 incubator for 5 hours, 23 nL of compounds dissolved in DMSO, positive and negative controls was transferred to the assay plate by a pintool work station. The plates were incubated at 37 C for 40 hours. The fluorescence intensity were measured at 0h, 8h, 16h, 24h, 32h and 40h time points using ViewLux plate reader during compound treatment.
Potency is the fitted concentration of half-maximal effect.

| Compound | Potency | cytotoxicity increase |
| --- | --- | --- |
| CC(=O)Nc1ccc(C)c(Cl)c1 | inactive | – |
| c1ccc(CN(CC2=NCCN2)c2ccccc2)cc1 | inactive | – |
| CCCCNCCCC | inactive | – |
| CCN(CC)C(=O)N(CC)CC | inactive | – |
| CC(=O)OC(C)OC(C)=O | inactive | – |
| CCCCCCC | inactive | – |
| C/C(=N\O)[C@@H](C)NCC(C)(C)CN[C@H](C)/C(C)=N/O | inactive | – |
| O=C1N(c2ccccc2)c2ccccc2C1(Cc1ccncc1)Cc1ccncc1 | inactive | – |
| CC1(C)O[C@@H]2C[C@H]3[C@@H]4CCC5=CC(=O)CC[C@]5(C)[C@@]4(F)[C@@H](O)C[C@]3(C)[C@]2(C(=O)CCl)O1 | inactive | – |
| Cc1c(-c2ccccc2)oc2c(C(=O)OCCN3CCCCC3)cccc2c1=O | inactive | – |
| CC(=O)N(CC(O)CN(C(C)=O)c1c(I)c(C(=O)NCC(O)CO)c(I)c(C(=O)NCC(O)CO)c1I)c1c(I)c(C(=O)NCC(O)CO)c(I)c(C(=O)NCC(O)CO)c1I (stereo not given) | inactive | – |
| Cc1c(C(=O)NCCO)[n+](=O)c2ccccc2n1[O-] | inactive | – |
| NCCC(O)(P(=O)(O)O)P(=O)(O)O | inactive | – |
| CC(C)C(=O)OCC(C)(C)C(O)C(C)C (stereo not given) | inactive | – |
| O=c1[nH]cnc2c1ncn2[C@@H]1O[C@H](CO)[C@@H](O)[C@H]1O | inactive | – |
| Cc1cn([C@@H]2O[C@H](CO)[C@@H](O)[C@@H]2F)c(=O)[nH]c1=O | inactive | – |
| CC/C=C\CCOC(=O)CCCCC | inactive | – |
| CCCCNc1ccc(C(=O)OCCN(CC)CC)cc1 | inactive | – |
| ClC(Cl)Cl | inactive | – |
| O=Cc1ccc(F)c(Br)c1 | inactive | – |

| Compound | Potency | cytotoxicity increase |
| --- | --- | --- |
| Cc1ccsc1C(=CCCN1CCC[C@@H](C(=O)O)C1)c1sccc1C | inactive | – |
| CCOC(=O)[C@H](CCc1ccccc1)N[C@@H](C)C(=O)N1Cc2cc(OC)c(OC)cc2C[C@H]1C(=O)O | inactive | – |
| CCN(O)CC | inactive | – |
| CCCCCCCCOC(=O)CCCCCCCCC(=O)OCCCCCCCC | inactive | – |
| Cc1nc(N)nc(N)c1-c1ccc(Cl)c(Cl)c1 | inactive | – |
| OCCN1CCN(CCO)CC1 | inactive | – |
| CCOC(=O)NCCC[Si](OCC)(OCC)OCC | inactive | – |
| Cc1c[nH]c(=S)[nH]c1=O | inactive | – |
| O=C(O[C@@H](C(=O)O)[C@@H](OC(=O)c1ccccc1)C(=O)O)c1ccccc1 | inactive | – |
| O=c1oc2c(O)c(O)cc3c(=O)oc4c(O)c(O)cc1c4c23 | – | 19.5% [at 15.8 µM] |
| FC(F)(F)C(Cl)(Cl)Cl | inactive | – |
| CCCS(=O)c1ccc2nc(NC(=O)OC)[nH]c2c1 (stereo not given) | 16.9 µM (active) | – |
| O=C1CCN(c2ccccc2)N1 | inactive | – |
| COc1cc(Cl)ccc1Cl | inactive | – |
| CC(C)C[C@H](NC(=O)OCC1c2ccccc2-c2ccccc21)C(=O)O | inactive | – |
| CCCNC(C)C(=O)Nc1c(C)csc1C(=O)OC (stereo not given) | inactive | – |
| C[C@@H]1CN(c2c(F)c(F)c3c(=O)c(C(=O)O)cn(C4CC4)c3c2F)C[C@H](C)N1 | – | -14.8% [at 15.8 µM] |
| CN(CC1(C)CCCO1)S(=O)(=O)c1ccc(Cl)c(S(N)(=O)=O)c1 (stereo not given) | inactive | – |
| CCOc1ccc2nc(N)sc2c1 | inactive | – |
| CC(C)NCC(O)COc1ccc(CCOCC2CC2)cc1 (stereo not given) | inactive | – |
